# Experimental data taken from publication PMC4336329 (PLoS ONE, 2015).
# About 14,000 (4.5%) of roughly 310,000 compounds showed an effect of 50% or more. The effect is printed as a negative number. This excerpt belongs to a sample that is enriched for strong results.
# Molecular target: human ether-à-go-go-related gene (hERG) potassium channel (human, UniProt Q12809)
# Experiment: primary screen, population patch clamp on CHO cells stably expressing hERG; higher = less effect of the substance
# 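Also: peak tail current of the secondary pulse compared with the same well before compound.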
# Sequence of human ether-à-go-go-related gene (hERG) potassium channel (Q12809 whole entry, looked up): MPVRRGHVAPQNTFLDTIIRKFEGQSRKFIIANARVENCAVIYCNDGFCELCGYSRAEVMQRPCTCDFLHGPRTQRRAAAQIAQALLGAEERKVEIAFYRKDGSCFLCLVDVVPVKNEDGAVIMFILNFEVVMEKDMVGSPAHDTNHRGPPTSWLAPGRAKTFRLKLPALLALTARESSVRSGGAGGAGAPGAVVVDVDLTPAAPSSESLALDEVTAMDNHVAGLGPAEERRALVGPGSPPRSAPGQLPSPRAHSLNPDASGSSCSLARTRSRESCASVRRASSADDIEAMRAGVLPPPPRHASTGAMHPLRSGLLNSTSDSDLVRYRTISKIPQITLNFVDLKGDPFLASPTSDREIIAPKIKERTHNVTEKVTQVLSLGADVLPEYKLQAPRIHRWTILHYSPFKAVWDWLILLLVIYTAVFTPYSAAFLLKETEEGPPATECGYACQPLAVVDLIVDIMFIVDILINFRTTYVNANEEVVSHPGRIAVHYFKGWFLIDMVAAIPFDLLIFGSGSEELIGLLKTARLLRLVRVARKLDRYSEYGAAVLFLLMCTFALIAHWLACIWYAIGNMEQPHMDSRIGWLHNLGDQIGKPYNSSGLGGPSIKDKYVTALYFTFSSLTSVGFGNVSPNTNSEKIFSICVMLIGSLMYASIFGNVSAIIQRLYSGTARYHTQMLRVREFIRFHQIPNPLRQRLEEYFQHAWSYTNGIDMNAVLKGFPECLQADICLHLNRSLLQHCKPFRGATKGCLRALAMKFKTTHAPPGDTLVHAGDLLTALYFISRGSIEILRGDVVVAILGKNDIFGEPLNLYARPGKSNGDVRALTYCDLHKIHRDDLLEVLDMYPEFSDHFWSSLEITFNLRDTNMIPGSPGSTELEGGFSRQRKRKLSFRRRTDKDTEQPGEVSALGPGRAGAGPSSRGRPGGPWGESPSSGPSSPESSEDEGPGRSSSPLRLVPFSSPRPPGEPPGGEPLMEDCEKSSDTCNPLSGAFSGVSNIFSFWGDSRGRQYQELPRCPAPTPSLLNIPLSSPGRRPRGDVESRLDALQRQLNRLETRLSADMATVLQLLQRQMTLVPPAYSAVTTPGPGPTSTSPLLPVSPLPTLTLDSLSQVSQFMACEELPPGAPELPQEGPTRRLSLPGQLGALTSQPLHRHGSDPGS
row,SMILES,"hERG current change (%, negative = inhibition) at 10uM [%]"
1,Cc1ccc(OCCn2ccnc2)c([N+](=O)[O-])c1,-4.29
2,O=C(C#Cc1ccccc1)c1ccco1,5.83
3,CCOC(=O)c1c(CSCc2ccccc2)oc2ccc(O)c(CN(C)C)c12.Cl,-73.4
4,OC1(c2ccc3c(c2)OCO3)CCN(Cc2ccc(F)cc2)CC1,-51.4
5,Cc1cccn2c(=O)c3cc(C(=O)NCCCOC(C)C)sc3nc12,-6.24
6,COc1ccc(NC(=O)c2cccnc2)cc1,-11.1
7,CCCCC(=O)Nc1ncc2c(n1)CC(C)(C)CC2=O,-5.63
8,FC(F)(F)c1cccc(N2CCN(Cc3ccoc3)CC2)c1,-60.4
9,O=C(c1ccc2c(c1)OCO2)N1CCN(c2cccc(C(F)(F)F)c2)CC1,-53.8
10,CCOc1ccc2nc(N3CCC(C(=O)N4CCC5(CC4)OCCO5)CC3)sc2c1,-8.46
11,CCCn1c(O)c(CN2CCCCC2)c(C)c(C#N)c1=O,15.5
12,Fc1cccc(NC(=S)NCCCN2CCOCC2)c1,-0.1
13,CCCNC(=O)c1onc(CSc2ccc(F)cc2)c1C(=O)NCC1CC1,-62.7
14,O=C(CSc1ncccn1)Nc1ccccc1,3.55
15,O=C1C2CCCN2C(=O)N1CCCCN1CCN(c2ccc(F)cc2)CC1 (centres unmarked),-43.2
16,Cc1cc(NC(=O)CSc2nnc(-c3ccc(Br)o3)n2Cc2ccccc2)no1,-51.2
17,c1ccc2oc(-c3[nH]ncc3CN(Cc3ccncc3)CC3CCCO3)cc2c1 (centres unmarked),-22.6
18,O=C(/C=C/c1ccccc1[N+](=O)[O-])NCC1CCCO1 (centres unmarked),-3.47
19,CC(=O)c1cc(C#N)c(Oc2cc(C)cc(C)c2)nc1C,-4.94
20,COc1ccc(CNC(=O)CN(Cc2ccc(C)cc2)C(=O)c2csnn2)cc1,-36.1
21,COc1cc(NS(=O)(=O)c2ccc(NC(=O)C3CCCO3)cc2)nc(OC)n1 (centres unmarked),6.87
22,NC(=O)c1nsc(C(=O)N(Cc2ccco2)C(C(=O)NCc2ccc(F)cc2)c2ccc(O)cc2)c1N (centres unmarked),-43.8
23,Cc1cc2c(c(N)n1)c(=O)oc1ccccc12,13.9

row,SMILES,"hERG current change (%, negative = inhibition) at 10uM [%]"
1,O=C(COc1ccccc1-c1ccccc1)N/N=C/c1cccnc1,-52.8
2,COc1cc(OC)c(CN2CCC(CO)(CCOc3ccccc3)CC2)c(OC)c1,-86.4
3,Cc1ccc(C2Nc3cccc4cccc(c34)N2)s1,-4.53
4,Cc1cccc(N2CCN(CC(=O)Nc3ccc(-n4cnnn4)cc3)CC2)c1C,12.8
5,COc1ccccc1CN1CC(C(=O)NCc2ccc(C)c(F)c2)CCC1=O (centres unmarked),0.721
6,CCc1ccc2oc(-c3ccc(NC(C)=O)cc3)nc2c1,10.7
7,CC(C)(C)NCC(=O)N/N=C/c1ccc(OCc2ccccc2)cc1,-60.5
8,Cl.O=C(/C=C/c1ccccc1)N1CCN(CC(O)COc2ccccc2)CC1 (centres unmarked),-69.7
9,CCN(CC)CCN(C(=O)c1ccc2ccccc2c1)c1nc2ccc(OC)cc2s1.Cl,-30
10,CCOC(=O)C1(CCc2ccccc2)CCN(C(=O)CCc2cnn(C)c2)CC1,-51.2
11,COc1ccccc1NC(=O)c1ccc(S(=O)(=O)N(C)c2ccccc2)cc1,-3.47
12,COC(=O)c1ccc(SCc2cnc(Cl)s2)cc1,1.27
13,CN(C)c1ccc2c(O)cc(=O)n(C)c2c1,6.76
14,CC1(C)Cc2c(cnn2-c2cccc(F)c2)C(NC(=O)Cn2cccn2)C1 (centres unmarked),-11.5
15,COCCNS(=O)(=O)c1cccc2cccnc12,11.6
16,COc1cccc(-c2ccc(NC(=O)C3CCCN(Cc4cnc(C)s4)C3)cc2)c1 (centres unmarked),2.11
17,CCN(CC(=O)NC(C)(C)C)C(=O)c1ccc(Br)cc1,2.64
18,CCNC(=O)/C(C#N)=C/c1c(N2CCOCC2)nc2ccccn2c1=O,-4.68
19,CCOC(=O)N1CCC(N2Cc3cccc(C(=O)Nc4ccc(OC)c(OC)c4)c3C2=O)CC1,-9.58
20,COc1ccc(-c2nc(N)n(S(=O)(=O)c3ccc(C)cc3)n2)cc1,39
21,Cc1ccc(N2CC(C(=O)N3CCN(c4ccccc4)CC3)CC2=O)cc1 (centres unmarked),-17.6
22,Cn1cnnc1SCCNS(=O)(=O)c1ccccc1,10.8
23,CN1CCN(C(=O)c2ccccc2-c2nc(-c3ccccc3)no2)CC1,-25.5

row,SMILES,"hERG current change (%, negative = inhibition) at 10uM [%]"
1,Cc1ccc(NC(=O)N2CCC(NC(=O)C(C)(C)C)CC2)cc1,10.1
2,c1ccc2c(Nc3ccc(N4CCOCC4)cc3)nc(N3CCOCC3)nc2c1,-48.5
3,CC(NC(=O)COC(=O)c1cn(-c2ccccc2)nc1-c1cccs1)c1ccccc1 (centres unmarked),0.115
4,Cc1cccc(OC(C)C(=O)N(Cc2cccs2)C2CCS(=O)(=O)C2)c1C (centres unmarked),-14.8
5,Cc1nonc1NC(=O)CSc1nnc(-c2ccoc2C)n1-c1cccc(Cl)c1,-77.9
6,CCn1c(SCC(=O)NCC2CCCO2)nnc1-c1ccccc1OC (centres unmarked),10.9
7,CCOc1nc(NCCO)nc(Nc2ccc([N+](=O)[O-])cc2)n1,-9.66
8,COc1ccc(OC)c(NC(=O)NCCc2cccc(Cl)c2)c1,10.1
9,C=CCN(CC(=O)NCc1ccc(OC)cc1)C(=O)c1csnn1,-16.7
10,CCOc1ccccc1-c1noc(CCC(=O)Nc2cccnc2)n1,9.94
11,CCC(NC(=O)CNC(=O)CNC(=O)c1ccc(Cl)cc1Cl)c1ccc(C)cc1 (centres unmarked),22.2
12,Cn1c(=O)c2[nH]c(-c3ccccc3O)nc2n(C)c1=O,23
13,CC(=O)c1ccccc1OCC(O)CN1CCN(C(c2ccccc2)c2ccccc2)CC1 (centres unmarked),-66.7
14,Clc1ccccc1CSc1nnc(-c2ccncc2)o1,-14
15,CN(C)C(=C(C#N)C#N)N1CCN(c2ccc(Cl)c(Cl)c2)CC1,-63.2
16,CCc1ccccc1NC(=O)CN1CCC(NC(=O)COC)CC1.Cl,13.4
17,O=C(Nc1ccc(Oc2cccnc2)cc1)C1CCN(Cc2cccc(Cl)c2)CC1,-52.8
18,Cc1cc(C)nc(Nc2ccc(N3CCOCC3)cc2)n1,-5.99
19,CCOc1ccc(CN2CCN(Cc3cccc4c3OCO4)CC2CCO)cc1 (centres unmarked),-77.4
20,Cc1ccc(C)c(NS(=O)(=O)c2ccc(-c3cnc(C4CC4)o3)cc2)c1,4.27
21,COC(=O)c1ccc(NC(=O)CN2CCN(c3ccc(Cl)cc3)CC2)cc1,11.9
22,Cc1ccc(N2CCN(CCc3ccccc3)CC2)cc1,-36.2
23,O=c1cc(CSc2ccc(Cl)cc2)nc(-c2ccccn2)[nH]1,-0.0469

row,SMILES,"hERG current change (%, negative = inhibition) at 10uM [%]"
1,Cc1ccc(C(C)NC(=O)C23CC4CC(CC(C4)C2)C3)cc1 (centres unmarked),11.4
2,O=C(CN1C(=O)NC2(CCCCC2)C1=O)Nc1cc(C(F)(F)F)ccc1N1CCCCC1,-1.7
3,CCOCCCN(C)C1CCN(C(=O)c2oc3ccccc3c2NC(=O)COc2cccc(C)c2)CC1,-82.2
4,CNc1nc(C)c(C(=O)OCc2ccccc2)s1,15.9
5,O=C(Oc1ccc(Br)cc1)c1cccc(S(=O)(=O)N2CCOCC2)c1,-35.6
6,CCOc1ccc(C(=O)CN2CCN(S(=O)(=O)c3ccc(F)cc3)CC2)cc1,-63
7,O=[N+]([O-])c1ccc(C[n+]2cccc3c4ccccc4ccc32)cc1.[Br-],-40.5
8,CC(=O)Nc1ccc(CN2CCC(n3nccc3NC(=O)CCc3ccccc3)CC2)cc1,-5.87
9,c1ccc(-c2csc3ncnc(N4CCc5ccccc5C4)c23)cc1,-1.81
10,O=C(CSc1nc2ccccc2c(=O)n1CCCN1CCOCC1)Nc1ccc2c(c1)OCO2,-43.6
11,CN(C)CCCNc1nc(-c2ccccc2)nc2ccccc12.Cl,-13.5
12,CC(C)/C=N\NC(=O)CCCCC(=O)N/N=C/C(C)C,6.11
13,O=C(CCc1ccccc1)Nc1ccnn1C1CCN(Cc2ncc[nH]2)CC1,19
14,CC1C(=O)CC(c2ccccc2)NC1c1ccccc1 (centres unmarked),-7.08
15,CCCNC(=O)c1onc(CSc2ccc(F)cc2)c1C(=O)NCCC,5.35
16,COc1cccc(CNc2nc(C(F)(F)F)nc3ccccc23)c1,0.0262
17,Cc1ccc(CN(C(=O)c2ccco2)C(C(=O)NC2CCCC2)c2cccnc2)cc1 (centres unmarked),-1.98
18,CC(C)CCN1CCN(Cc2nc3c(s2)CCCC3)CC1CCO (centres unmarked),-28.2
19,Cc1cc(NCCCN2CCOCC2)n2nc(C)c(-c3ccc(F)cc3)c2n1,-31.1
20,OC1/C(=C/c2ccccc2C(F)(F)F)N2CCC1CC2 (centres unmarked),9.66
